Assay [1] has as its target rat Opioid Receptor, Non-selective Binding, Oprm1 (gene 25601) (UniProt P33535). As to the kind of experiment: NVS_GPCR_rOpiate_NonSelective: NovaScreen (NVS) G Protein-Coupled Receptor Assay for rat Opioid Receptor, Non-selective Binding (AID 2283318). The protocol: NVS_GPCR_rOpiate_NonSelective is a biochemical, single-readout assay that uses extracted gene-proteins from Rat forebrain membranes in a tissue-based cell-free assay. Measurements were taken 1.5 hours after chemical dosing in a 48-well plate.NVS_GPCR_rOpiate_NonSelective is one of one assay component(s) measured or calculated from the NVS_GPCR_rOpiate_NonSelective assay. It is designed to make measurements of radioligand binding, a form of binding reporter, as detected with scintillation counting signals by Filter-based radiodetection technology.Data from the assay component NVS_GPCR_rOpiate_NonSelective was analyzed into 1 assay endpoint. This assay endpoint, NVS_GPCR_rOpiate_NonSelective, was analyzed in the positive analysis fitting direction relative to DMSO as the negative control and baseline of activity. Using a type of binding reporter, loss-of-signal activity can be used to understand changes in the binding as they relate to the gene Oprm1. Furthermore, this assay endpoint can be referred to as a primary readout, because the performed assay has only produced 1 assay endpoint. To generalize the intended target to other relatable targets, this assay endpoint is annotated to the gpcr intended target family, where the subfamily is rhodopsin-like receptor.
Binding assays used specific radioligands (tritiated, iodinated) with non-radioactive competitive displacement ligands in agonist or antagonist protocols (as indicated) and various reference compounds and inhibitors to titrate specific binding to receptors and transporters. Most enzyme assays (CYPs, kinases, phosphatases, proteases, HDACs) used recombinant protein and specific substrates (fluorescence mostly, some colorimetric and radioactive) and inhibitors, followed by a biochemical separation of substrate and product. All assays for the biochemical HTS were initially run in duplicate at a single concentration (10 uM for CYP450 assays and 25 uM for all others). […] Each assay was run with positive and negative controls, and concurrent controls on every plate. […]

The target of assay [2] is Sodium channel protein type 1 subunit alpha (Rattus norvegicus) (UniProt P04774). As to the kind of experiment: NVS_IC_rNaCh_site2: NovaScreen (NVS) Ion Channel Assay for rat Sodium Channel, Site 2 (NaCh) (AID 2283322).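 Note: hit means loss of radioligand binding signal relative to DMSO so AC50 marks displacement.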 The procedure:
(§1) NVS_IC_rNaCh_site2 is a biochemical, single-readout assay that uses extracted gene-proteins from Rat forebrain membranes in a tissue-based cell-free assay. Measurements were taken 1 hour after chemical dosing in a 48-well plate.NVS_IC_rNaCh_site2 is one of one assay component(s) measured or calculated from the NVS_IC_rNaCh_site2 assay. It is designed to make measurements of radioligand binding, a form of binding reporter, as detected with scintillation counting signals by Filter-based radiodetection technology.Data from the assay component NVS_IC_rNaCh_site2 was analyzed into 1 assay endpoint. This assay endpoint, NVS_IC_rNaCh_site2, was analyzed in the positive analysis fitting direction relative to DMSO as the negative control and baseline of activity. Using a type of binding reporter, loss-of-signal activity can be used to understand changes in the binding as they relate to the gene Scn1a. Furthermore, this assay endpoint can be referred to as a primary readout, because the performed assay has only produced 1 assay endpoint. To generalize the intended target to other relatable targets, this assay endpoint is annotated to the ion channel intended target family, where the subfamily is sodium channel.
Binding assays used specific radioligands (tritiated, iodinated) with non-radioactive competitive displacement ligands in agonist or antagonist protocols (as indicated) and various reference compounds and inhibitors to titrate specific binding to receptors and transporters. Most enzyme assays (CYPs, kinases, phosphatases, proteases, HDACs) used recombinant protein and specific substrates (fluorescence mostly, some colorimetric and radioactive) and inhibitors, followed by a biochemical separation of substrate and product. All assays for the biochemical HTS were initially run in duplicate at a single concentration (10 uM for CYP450 assays and 25 uM for all others). […] Each assay was run with positive and negative controls, and concurrent controls on every plate. The follow-up (secondary) screen tested active chemical-pairs in concentration series, as well as a few additional assays not tested in the primary screen, some selected negative inactives, and several cases re-run in the concentration series for confirmatory purposes.

For the next assay, the system named is NCBI gene 24521. As to the kind of experiment: NVS_IC_rKATPCh: NovaScreen (NVS) Ion Channel Assay for rat Potassium Channel, ATP-Sensitive (KATPCh) (AID 2283319). The protocol: NVS_IC_rKATPCh is a biochemical, single-readout assay that uses extracted gene-proteins from Rat cortical membranes in a tissue-based cell-free assay. Measurements were taken 2 hours after chemical dosing in a 48-well plate.NVS_IC_rKATPCh is one of one assay component(s) measured or calculated from the NVS_IC_rKATPCh assay. It is designed to make measurements of radioligand binding, a form of binding reporter, as detected with scintillation counting signals by Filter-based radiodetection technology.Data from the assay component NVS_IC_rKATPCh was analyzed into 1 assay endpoint. This assay endpoint, NVS_IC_rKATPCh, was analyzed in the positive analysis fitting direction relative to DMSO as the negative control and baseline of activity. Using a type of binding reporter, loss-of-signal activity can be used to understand changes in the binding as they relate to the gene Kcnj1. Furthermore, this assay endpoint can be referred to as a primary readout, because the performed assay has only produced 1 assay endpoint. To generalize the intended target to other relatable targets, this assay endpoint is annotated to the ion channel intended target family, where the subfamily is potassium channel. […]

Assay [3] deals with Voltage-dependent N-type calcium channel subunit alpha-1B (Rattus norvegicus) (UniProt Q02294). As to the kind of experiment: NVS_IC_rCaChN: NovaScreen (NVS) Ion Channel Assay for rat Calcium Channel, Type N (CaChN) (AID 2283317).
Assay [4] in a line: NVS_IC_rCaDHPRCh_L: NovaScreen (NVS) Ion Channel Assay for rat Calcium Channel, Type L, Dihydropyridine Site (CaDHPRCh_L) (AID 2283320). The protocol:
as §1, with “NVS_IC_rCaDHPRCh_L” for “NVS_IC_rNaCh_site2”, “cortical” for “forebrain”, “plate.NVS_IC_rCaDHPRCh_L” for “plate.NVS_IC_rNaCh_site2”, “NVS_IC_rCaDHPRCh_L,” for “NVS_IC_rNaCh_site2,”, “Cacna1a.” for “Scn1a.”, “calcium” for “sodium”
Binding assays used specific radioligands (tritiated, iodinated) with non-radioactive competitive displacement ligands in agonist or antagonist protocols (as indicated) and various reference compounds and inhibitors to titrate specific binding to receptors and transporters. Most enzyme assays (CYPs, kinases, phosphatases, proteases, HDACs) used recombinant protein and specific substrates (fluorescence mostly, some colorimetric and radioactive) and inhibitors, followed by a biochemical separation of substrate and product. All assays for the biochemical HTS were initially run in duplicate at a single concentration (10 uM for CYP450 assays and 25 uM for all others). Assay-chemical combinations meeting a pre-defined threshold (e.g., 30% inhibition and other criteria defined below) were then run in singleton concentration-response format with maximum concentration of 20 uM for CYPs and 50 uM for all others. Each assay was run with positive and negative controls, and concurrent controls on every plate. The follow-up (secondary) screen tested active chemical-pairs in concentration series, as well as a few additional assays not tested in the primary screen, some selected negative inactives, and several cases re-run in the concentration series for confirmatory purposes.

Assay [5] has as its target rat Somatostatin Receptor (SST), Sstr1 (gene 25033) (UniProt P28646). In words: NVS_GPCR_rSST: NovaScreen (NVS) G Protein-Coupled Receptor Assay for rat Somatostatin Receptor (SST) (AID 2283314). The gist of the method: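 Single-concentration duplicate screen (25 uM), then concentration-response up to 50 uM for chemicals passing a threshold such as 30% inhibition. Membranes came from rat forebrain. Binding was measured 1 h post-dose by filter radiodetection and scintillation, relative to DMSO.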

Another assay relates to NCBI gene 257648. As to the kind of experiment: NVS_IC_rCaChN: NovaScreen (NVS) Ion Channel Assay for Calcium Channel, Type N (CaChN) (AID 2283317).
Assay [6] concerns the target rat Neonicotinoid receptor (NNR), Chrna7 (gene 25302) (UniProt Q05941). In words: NVS_LGIC_rNNR_BungSens: NovaScreen (NVS) Ligand-Gated Ion Channel Assay for rat Neonicotinoid receptor (NNR) (AID 2283315). The gist of the method: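 Rat cortical membrane preparation incubated 2.5 h with tritiated or iodinated radioligand and test chemical. Bound radioactivity was filtered and counted by scintillation, and displacement was analysed against DMSO.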

The target in assay [7] is bovine Gamma-Aminobutyric Acid Type A Receptor BDZ, alpha 1 site (GABARa1), GABRA1 (gene 780973) (UniProt P08219). In words: NVS_LGIC_bGABARa1: NovaScreen (NVS) Ligand-Gated Ion Channel Assay for bovine Gamma-Aminobutyric Acid Type A Receptor BDZ, alpha 1 site (GABARa1) (AID 2283321). The gist of the method:
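Bovine cortex membrane preparation, benzodiazepine site on GABA-A alpha1; specific radioligand displacement read after 0.75 h by filtration and scintillation. Screen at 25 uM, then singleton titrations up to 50 uM; DMSO baseline.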

Records with an inconclusive call do not appear. Activity calls are given as the source filed them. Rule for the calls: active = hit-call score of the fitted dose curve at least 0.9, where 1 is the maximum; inconclusive = response in the unintended direction; inactive = score below 0.9.

The term AC50 denotes the concentration giving half of the maximal activity seen.

Chain of rat Opioid Receptor, Non-selective Binding, Oprm1 (gene 25601) (P33535 whole entry, looked up): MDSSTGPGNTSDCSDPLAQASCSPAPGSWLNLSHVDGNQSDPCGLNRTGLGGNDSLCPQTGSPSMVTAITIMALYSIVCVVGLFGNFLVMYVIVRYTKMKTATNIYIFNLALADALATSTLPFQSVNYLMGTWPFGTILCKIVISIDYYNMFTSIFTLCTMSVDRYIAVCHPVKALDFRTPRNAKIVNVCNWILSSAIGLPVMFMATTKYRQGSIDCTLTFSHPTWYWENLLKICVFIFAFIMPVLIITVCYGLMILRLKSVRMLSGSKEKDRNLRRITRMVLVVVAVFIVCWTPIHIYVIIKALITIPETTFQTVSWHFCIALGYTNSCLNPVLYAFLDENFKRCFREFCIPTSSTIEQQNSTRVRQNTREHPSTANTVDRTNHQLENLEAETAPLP
Chain of rat Somatostatin Receptor (SST), Sstr1 (gene 25033) (P28646 whole entry, looked up): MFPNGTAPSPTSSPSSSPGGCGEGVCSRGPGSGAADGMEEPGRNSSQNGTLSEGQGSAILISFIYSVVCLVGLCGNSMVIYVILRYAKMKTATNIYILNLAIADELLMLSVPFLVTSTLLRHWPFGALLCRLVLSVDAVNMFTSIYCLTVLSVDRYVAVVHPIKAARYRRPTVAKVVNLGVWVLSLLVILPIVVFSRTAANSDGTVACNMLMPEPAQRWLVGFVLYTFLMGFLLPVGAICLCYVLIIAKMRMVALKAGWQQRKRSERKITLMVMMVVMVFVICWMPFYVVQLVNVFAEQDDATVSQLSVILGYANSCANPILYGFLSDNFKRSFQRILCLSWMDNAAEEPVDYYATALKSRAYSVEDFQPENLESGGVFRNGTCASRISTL
Chain of rat Neonicotinoid receptor (NNR), Chrna7 (gene 25302) (Q05941 whole entry, looked up): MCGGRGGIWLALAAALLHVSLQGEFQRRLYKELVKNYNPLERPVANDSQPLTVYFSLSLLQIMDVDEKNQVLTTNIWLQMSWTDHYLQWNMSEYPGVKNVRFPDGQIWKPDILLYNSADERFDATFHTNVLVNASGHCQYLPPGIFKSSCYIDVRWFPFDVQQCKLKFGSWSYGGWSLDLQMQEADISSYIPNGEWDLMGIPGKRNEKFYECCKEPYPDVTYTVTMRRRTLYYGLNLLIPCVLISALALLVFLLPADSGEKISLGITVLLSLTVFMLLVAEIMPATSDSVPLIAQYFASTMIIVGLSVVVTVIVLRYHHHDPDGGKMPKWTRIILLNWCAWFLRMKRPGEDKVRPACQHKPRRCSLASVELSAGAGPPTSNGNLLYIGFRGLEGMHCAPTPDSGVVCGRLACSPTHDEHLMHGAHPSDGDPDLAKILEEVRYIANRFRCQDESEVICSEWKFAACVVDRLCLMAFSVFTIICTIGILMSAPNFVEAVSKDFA
Chain of bovine Gamma-Aminobutyric Acid Type A Receptor BDZ, alpha 1 site (GABARa1), GABRA1 (gene 780973) (P08219 whole entry, looked up): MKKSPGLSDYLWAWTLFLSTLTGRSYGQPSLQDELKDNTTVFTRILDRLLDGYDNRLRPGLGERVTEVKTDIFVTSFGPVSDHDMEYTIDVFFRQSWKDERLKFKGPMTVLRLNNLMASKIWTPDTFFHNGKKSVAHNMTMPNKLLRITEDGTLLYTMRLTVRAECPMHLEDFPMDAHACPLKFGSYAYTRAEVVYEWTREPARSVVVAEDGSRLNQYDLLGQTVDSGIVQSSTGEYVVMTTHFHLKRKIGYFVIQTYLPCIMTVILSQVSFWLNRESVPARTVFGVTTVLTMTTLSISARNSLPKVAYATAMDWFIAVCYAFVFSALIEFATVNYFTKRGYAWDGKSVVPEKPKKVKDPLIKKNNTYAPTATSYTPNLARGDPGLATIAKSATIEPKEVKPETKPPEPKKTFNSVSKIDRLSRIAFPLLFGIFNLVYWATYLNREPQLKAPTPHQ

Regarding `CCC(C)(c1ccc(O)cc1)c1ccc(O)cc1`, the AC50 in [1] is 15.6 µM (active); in [2], 13.7 µM (active).
With `Cc1cc(O)ccc1Cl`, the compound was called inactive in the assay with NCBI gene 24521.
Take `CC1=C2C[C@H]3[C@@H](CC=C4C[C@@H](O)CC[C@@]43C)[C@@H]2CC[C@]12O[C@@H]1C[C@H](C)CN[C@H]1[C@H]2C`: the compound was classed as inactive in assay [1]. For the same compound, in assay [2], the AC50 was 0.171 µM (active).
With `Oc1ccc(C(c2ccc(O)cc2)(C(F)(F)F)C(F)(F)F)cc1`, the AC50 in [2] is 5.87 µM (active).
In the case of `Clc1ccc(C(c2ccccc2Cl)C(Cl)(Cl)Cl)cc1` (centres undefined), the outcome in assay [3] was inactive.
For `CC(C)(c1ccccc1)c1ccc(O)cc1`, the AC50 was 25 µM (active) in assay [4] and 31.4 µM (active) in assay [2].
For the compound `CN(C)CCO`, the AC50 in [4] was 25 µM (active).
Regarding `CCCCCCCCCC[N+](C)(C)CCCCCCCCCC`, the result in assay [5] was inactive. Further, the AC50 with NCBI gene 257648 is 41.7 µM (active); in assay [4] it was 10.2 µM (active); in assay [2], 1.03 µM (active).
Turning to `CCOP(=S)(OCC)SCSC(C)(C)C`, the compound was classed as inactive in assay [6].
For `CC(c1ccc(O)cc1)(c1ccc(O)cc1)c1ccc(O)cc1`, the call in [7] was inactive.
For the compound `C[C@]12CCC(=O)C=C1CC[C@@H]1[C@@H]2CC[C@]2(C)C(=O)CC[C@@H]12`, the AC50 was 17.6 µM (active) in assay [5] and 25 µM (active) in assay [2]. Besides, the result in [1] was inactive.
Turning to `ClC1=C(Cl)[C@]2(Cl)[C@@H]3[C@H]4C[C@H]([C@@H]5O[C@H]45)[C@@H]3[C@@]1(Cl)C2(Cl)Cl`, the AC50 in assay [5] was 9.78 µM (active). Further, the result in [3] was inactive.
`ClC1=C(Cl)[C@]2(Cl)[C@@H]3[C@@H]4C[C@@H]([C@H]5O[C@@H]45)[C@@H]3[C@@]1(Cl)C2(Cl)Cl`: the AC50 in [5] was 10.6 µM (active).
Take `COc1ccc(O)c(C(C)(C)C)c1`: the AC50 in [2] was 38.2 µM (active).
Consider `CCC(=O)O[C@H]1CC[C@H]2[C@@H]3CCC4=CC(=O)CC[C@]4(C)[C@H]3CC[C@]12C`, for which the outcome in assay [3] was inactive.

The values are drawn from PubChem BioAssay (EPA / NIEHS).
